# Assay results taken from PubChem BioAssay AID1159580 (chemical genetic matrix, 2015).
# “And” between values parts separate entries of the source, which are not always exact repeats. Equal values may be shown once. In all, about 5,500 compounds went through this assay and about 2,000 (36%) were called active. About 18% were inconclusive and are not listed. Some of the results follow. A number with no mark means an inactive call. Cut-off read from the data, not from the text of the source: active = normalized growth mostly below about 0.91 (no sharp cut-off); inconclusive = no clear call, values can overlap the other calls; inactive = mostly above about 0.92.
# Test: chemical genetic growth profiling, strain panel (AID 1159580);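 note: tested at 20 µM; growth read once vehicle control cultures reached saturation at 30 °C; 1 = growth at the plate median or of vehicle wells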
# Conditions: growth OD
structure (smiles),measurement,setting,value
Cc1ncc(CNC(=O)N(CCCl)N=O)c(N)n1,normalized growth,"S. cerevisiae deletion strains, locus YJR075W, strain HOC1, stronger effect = lower value",1.01
same,normalized growth,"S. cerevisiae deletion strains, locus YKL009W, strain mrt4, stronger effect = lower value",0.976
same,normalized growth,"S. cerevisiae deletion strains, locus YKL068W, stronger effect = lower value",1
same,normalized growth,"S. cerevisiae deletion strains, locus YKL085W, strain MDH1 (second series), stronger effect = lower value",0.996
same,normalized growth,"S. cerevisiae deletion strains, locus YKL085W, strain MDH1, stronger effect = lower value",0.996
same,normalized growth,"S. cerevisiae deletion strains, locus YKL160W, strain elf1, stronger effect = lower value",0.996
same,normalized growth,"S. cerevisiae deletion strains, locus YKL190W, strain CNB1, stronger effect = lower value",1.01
same,normalized growth,"S. cerevisiae deletion strains, locus YKR001C, strain vps1, stronger effect = lower value",0.974
same,normalized growth,"S. cerevisiae deletion strains, locus YKR026C, strain gcn3, stronger effect = lower value",1.02
same,normalized growth,"S. cerevisiae deletion strains, locus YKR091W, strain srl3, stronger effect = lower value",1
same,normalized growth,"S. cerevisiae deletion strains, locus YLL001W, strain dnm1, stronger effect = lower value",0.97
same,normalized growth,"S. cerevisiae deletion strains, locus YLL026W, stronger effect = lower value",1.01
same,normalized growth,"S. cerevisiae deletion strains, locus YLL041C, strain sdh2, stronger effect = lower value",1.01
same,normalized growth,"S. cerevisiae deletion strains, locus YLR027C, strain aat2, stronger effect = lower value",0.99
same,normalized growth,"S. cerevisiae deletion strains, locus YLR039C, strain RIC1, stronger effect = lower value",1.04
same,normalized growth,"S. cerevisiae deletion strains, locus YLR058C, strain SHM2, stronger effect = lower value",1.02
same,normalized growth,"S. cerevisiae deletion strains, locus YLR102C, strain apc9, stronger effect = lower value",0.983
same,normalized growth,"S. cerevisiae deletion strains, locus YLR113W, strain HOG1, stronger effect = lower value",0.982
same,normalized growth,"S. cerevisiae deletion strains, locus YLR221C, strain rsa3, stronger effect = lower value",1.03
same,normalized growth,"S. cerevisiae deletion strains, locus YLR258W, strain gsy2, stronger effect = lower value",1
same,normalized growth,"S. cerevisiae deletion strains, locus YLR262C, strain YPT6 (second series), stronger effect = lower value",1.07
same,normalized growth,"S. cerevisiae deletion strains, locus YLR262C, strain YPT6, stronger effect = lower value",1.03
same,normalized growth,"S. cerevisiae deletion strains, locus YLR268W, strain sec22, stronger effect = lower value",0.983
same,normalized growth,"S. cerevisiae deletion strains, locus YLR320W, strain mms22, stronger effect = lower value",1.03
same,normalized growth,"S. cerevisiae deletion strains, locus YLR330W, strain CHS5, stronger effect = lower value",1.02
same,normalized growth,"S. cerevisiae deletion strains, locus YLR342W, strain FKS1 (second series), stronger effect = lower value",1.01
same,normalized growth,"S. cerevisiae deletion strains, locus YLR342W, strain FKS1, stronger effect = lower value",1.02
same,normalized growth,"S. cerevisiae deletion strains, locus YLR357W, strain rsc2, stronger effect = lower value",1.02
same,normalized growth,"S. cerevisiae deletion strains, locus YLR370C, strain arc18, stronger effect = lower value",1.01
same,normalized growth,"S. cerevisiae deletion strains, locus YLR371W, strain rom2, stronger effect = lower value",0.981
same,normalized growth,"S. cerevisiae deletion strains, locus YLR384C, strain iki3, stronger effect = lower value",1.03
same,normalized growth,"S. cerevisiae deletion strains, locus YLR418C, strain cdc73, stronger effect = lower value",0.965
same,normalized growth,"S. cerevisiae deletion strains, locus YML016C, strain PPZ1, stronger effect = lower value",1.02
same,normalized growth,"S. cerevisiae deletion strains, locus YML032C, strain rad52, stronger effect = lower value",0.903 (active)
same,normalized growth,"S. cerevisiae deletion strains, locus YML120C, strain ndi1, stronger effect = lower value",0.991
same,normalized growth,"S. cerevisiae deletion strains, locus YML124C, strain tub3, stronger effect = lower value",0.989
same,normalized growth,"S. cerevisiae deletion strains, locus YMR058W, strain fet3, stronger effect = lower value",1.02
same,normalized growth,"S. cerevisiae deletion strains, locus YMR078C, strain ctf18, stronger effect = lower value",0.964
same,normalized growth,"S. cerevisiae deletion strains, locus YMR125W, strain sto1, stronger effect = lower value",1
same,normalized growth,"S. cerevisiae deletion strains, locus YMR129W, stronger effect = lower value",1.02
same,normalized growth,"S. cerevisiae deletion strains, locus YMR205C, strain PFK2, stronger effect = lower value",1.01
same,normalized growth,"S. cerevisiae deletion strains, locus YMR223W, strain ubp8, stronger effect = lower value",0.994
same,normalized growth,"S. cerevisiae deletion strains, locus YMR231W, strain pep5, stronger effect = lower value",1
same,normalized growth,"S. cerevisiae deletion strains, locus YMR263W, strain SAP30, stronger effect = lower value",1.01
same,normalized growth,"S. cerevisiae deletion strains, locus YMR307W, strain GAS1, stronger effect = lower value",0.992 and 1.01
same,normalized growth,"S. cerevisiae deletion strains, locus YNL067W, strain RPL9B, stronger effect = lower value",1.01
same,normalized growth,"S. cerevisiae deletion strains, locus YNL071W, strain lat1, stronger effect = lower value",1.01
same,normalized growth,"S. cerevisiae deletion strains, locus YNL128W, strain TEP1, stronger effect = lower value",1.01 and 1
same,normalized growth,"S. cerevisiae deletion strains, locus YNL153C, strain GIM3, stronger effect = lower value",1.02 and 0.991
same,normalized growth,"S. cerevisiae deletion strains, locus YNL175C, strain NOP13, stronger effect = lower value",0.997
same,normalized growth,"S. cerevisiae deletion strains, locus YNL183C, strain NPR1, stronger effect = lower value",0.913
same,normalized growth,"S. cerevisiae deletion strains, locus YNL197C, strain WHI3, stronger effect = lower value",0.999
same,normalized growth,"S. cerevisiae deletion strains, locus YNL209W, strain ssb2, stronger effect = lower value",0.992
same,normalized growth,"S. cerevisiae deletion strains, locus YNL224C, strain SQS1, stronger effect = lower value",1.01
same,normalized growth,"S. cerevisiae deletion strains, locus YNL233W, strain BNI4, stronger effect = lower value",1.01
same,normalized growth,"S. cerevisiae deletion strains, locus YNL248C, strain rpa49, stronger effect = lower value",1.02
same,normalized growth,"S. cerevisiae deletion strains, locus YNL250W, strain rad50, stronger effect = lower value",0.972
same,normalized growth,"S. cerevisiae deletion strains, locus YNL271C, strain bni1, stronger effect = lower value",0.979
same,normalized growth,"S. cerevisiae deletion strains, locus YNL298W, strain CLA4, stronger effect = lower value",0.996
same,normalized growth,"S. cerevisiae deletion strains, locus YNL307C, strain MCK1, stronger effect = lower value",1
same,normalized growth,"S. cerevisiae deletion strains, locus YNL322C, strain KRE1 (second series), stronger effect = lower value",0.937
same,normalized growth,"S. cerevisiae deletion strains, locus YNL322C, strain KRE1, stronger effect = lower value",1.01
same,normalized growth,"S. cerevisiae deletion strains, locus YNR049C, strain mso1, stronger effect = lower value",1.02
same,normalized growth,"S. cerevisiae deletion strains, locus YNR052C, strain pop2, stronger effect = lower value",0.983
same,normalized growth,"S. cerevisiae deletion strains, locus YOL006C, strain TOP1, stronger effect = lower value",1.02
same,normalized growth,"S. cerevisiae deletion strains, locus YOL012C, strain htz1",1.04
same,normalized growth,"S. cerevisiae deletion strains, locus YOL147C, strain pex11, stronger effect = lower value",0.978
same,normalized growth,"S. cerevisiae deletion strains, locus YOR001W, strain rrp6, stronger effect = lower value",1.03
same,normalized growth,"S. cerevisiae deletion strains, locus YOR061W, strain CKA2, stronger effect = lower value",1.02
same,normalized growth,"S. cerevisiae deletion strains, locus YOR069W, strain VPS5, stronger effect = lower value",1.02
same,normalized growth,"S. cerevisiae deletion strains, locus YOR070C, strain gyp1, stronger effect = lower value",1.03
same,normalized growth,"S. cerevisiae deletion strains, locus YOR080W, strain dia2, stronger effect = lower value",1.01
same,normalized growth,"S. cerevisiae deletion strains, locus YOR083W, strain WHI5 (second series), stronger effect = lower value",1.01
same,normalized growth,"S. cerevisiae deletion strains, locus YOR083W, strain WHI5, stronger effect = lower value",0.979
same,normalized growth,"S. cerevisiae deletion strains, locus YOR106W, strain vam3, stronger effect = lower value",0.959
same,normalized growth,"S. cerevisiae deletion strains, locus YOR136W, strain idh2, stronger effect = lower value",0.981
same,normalized growth,"S. cerevisiae deletion strains, locus YOR144C, strain elg1, stronger effect = lower value",0.978
same,normalized growth,"S. cerevisiae deletion strains, locus YOR184W, strain ser1, stronger effect = lower value",0.989
same,normalized growth,"S. cerevisiae deletion strains, locus YOR231W, strain MKK1, stronger effect = lower value",0.953
same,normalized growth,"S. cerevisiae deletion strains, locus YOR265W, strain rbl2, stronger effect = lower value",1.01
same,normalized growth,"S. cerevisiae deletion strains, locus YOR270C, strain vph1, stronger effect = lower value",1.03
same,normalized growth,"S. cerevisiae deletion strains, locus YOR290C, strain snf2, stronger effect = lower value",0.993
same,normalized growth,"S. cerevisiae deletion strains, locus YOR316C, strain cot1, stronger effect = lower value",0.99
same,normalized growth,"S. cerevisiae deletion strains, locus YPL051W, strain arl3, stronger effect = lower value",0.974
same,normalized growth,"S. cerevisiae deletion strains, locus YPL055C, strain LGE1, stronger effect = lower value",1.02
same,normalized growth,"S. cerevisiae deletion strains, locus YPL078C, strain atp4, stronger effect = lower value",0.98
same,normalized growth,"S. cerevisiae deletion strains, locus YPL106C, strain sse1, stronger effect = lower value",1.02
same,normalized growth,"S. cerevisiae deletion strains, locus YPL240C, strain hsp82, stronger effect = lower value",1.01
same,normalized growth,"S. cerevisiae deletion strains, locus YPL241C, strain CIN2, stronger effect = lower value",1.02
same,normalized growth,"S. cerevisiae deletion strains, locus YPL256C, strain CLN2, stronger effect = lower value",0.989
same,normalized growth,"S. cerevisiae deletion strains, locus YPR119W, strain clb2, stronger effect = lower value",0.978
same,normalized growth,"S. cerevisiae deletion strains, locus YPR141C, strain kar3, stronger effect = lower value",0.987
same,normalized growth,"S. cerevisiae deletion strains, locus YPR163C, strain tif3, stronger effect = lower value",0.98
same,normalized growth,"S. cerevisiae deletion strains, locus YPR167C, strain met16, stronger effect = lower value",0.982
same,normalized growth,"S. cerevisiae deletion strains, strain wtn01, stronger effect = lower value",0.987
same,normalized growth,"S. cerevisiae strains, strain wild type, stronger effect = lower value",1.01
